Data: the supplement of paper PMC11732987, “Enantioselective OTUD7B fragment discovery through chemoproteomics screening and high-throughput optimisation” (Communications Chemistry, 2025)

Legend:
Assay in all cases: log2 ratio of Biotin-Ahx-Ub-VS probe labelling (fragment/DMSO); higher = less target engagement (more negative = stronger competition), active = hit call of the paper (q ≤ 0.05, log2 ratio ≤ -1)
Conditions in all cases: compound concentration: 200 uM; treatment time: 3 h
USP19 = biological target: T1, USP19 (UniProt O94966)
T1 sequence (whole entry): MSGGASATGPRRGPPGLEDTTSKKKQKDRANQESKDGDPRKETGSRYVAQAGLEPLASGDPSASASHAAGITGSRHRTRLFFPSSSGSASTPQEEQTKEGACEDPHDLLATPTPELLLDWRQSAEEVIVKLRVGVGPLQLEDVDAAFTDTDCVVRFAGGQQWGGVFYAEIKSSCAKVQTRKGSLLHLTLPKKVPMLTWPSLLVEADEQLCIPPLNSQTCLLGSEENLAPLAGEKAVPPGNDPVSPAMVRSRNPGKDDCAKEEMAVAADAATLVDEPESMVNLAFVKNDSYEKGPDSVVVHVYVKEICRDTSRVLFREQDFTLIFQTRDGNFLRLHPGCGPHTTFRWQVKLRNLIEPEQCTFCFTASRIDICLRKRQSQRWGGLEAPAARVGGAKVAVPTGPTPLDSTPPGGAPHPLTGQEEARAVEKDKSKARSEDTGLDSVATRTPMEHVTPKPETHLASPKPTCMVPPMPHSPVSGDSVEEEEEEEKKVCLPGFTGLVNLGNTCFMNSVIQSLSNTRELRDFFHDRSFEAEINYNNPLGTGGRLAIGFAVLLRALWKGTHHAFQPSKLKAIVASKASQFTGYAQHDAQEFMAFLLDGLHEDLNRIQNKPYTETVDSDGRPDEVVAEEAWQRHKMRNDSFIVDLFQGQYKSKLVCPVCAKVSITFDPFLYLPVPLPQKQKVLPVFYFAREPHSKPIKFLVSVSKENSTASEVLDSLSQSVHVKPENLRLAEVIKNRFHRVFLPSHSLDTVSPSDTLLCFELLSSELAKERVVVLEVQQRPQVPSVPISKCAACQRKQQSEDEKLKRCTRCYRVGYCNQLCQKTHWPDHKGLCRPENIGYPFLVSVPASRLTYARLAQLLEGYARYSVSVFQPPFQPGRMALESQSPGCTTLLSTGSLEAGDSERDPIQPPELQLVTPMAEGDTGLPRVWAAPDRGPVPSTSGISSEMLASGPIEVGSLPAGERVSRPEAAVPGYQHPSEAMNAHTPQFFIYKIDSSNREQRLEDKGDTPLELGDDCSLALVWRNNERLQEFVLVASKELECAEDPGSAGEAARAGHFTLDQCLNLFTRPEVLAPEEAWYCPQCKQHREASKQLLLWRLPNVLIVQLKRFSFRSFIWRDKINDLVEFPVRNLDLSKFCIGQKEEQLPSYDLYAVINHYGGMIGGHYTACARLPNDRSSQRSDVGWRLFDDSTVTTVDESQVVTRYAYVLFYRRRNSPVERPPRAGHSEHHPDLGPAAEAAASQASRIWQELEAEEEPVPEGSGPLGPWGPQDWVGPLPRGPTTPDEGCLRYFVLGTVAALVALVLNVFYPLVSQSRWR
Summary of the method: (§1)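 Values give the average log2 ratio of fragment to vehicle, assessed by unpaired t-test on global-median-normalised Spectronaut label-free quantities. Proteins needed ≥2 unique peptides. HEK293T lysate (495 µg per sample) was treated in triplicate with fragment at 200 µM or vehicle for 3 h and then with Biotin-Ahx-Ub-VS at 0.5 µM final for 1 h. Labelled DUBs were NeutrAvidin-enriched, digested and run by diaPASEF LC-MS/MS.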

USP22 = biological target: T2, USP22 (UniProt Q9UPT9)
T2 sequence (whole entry): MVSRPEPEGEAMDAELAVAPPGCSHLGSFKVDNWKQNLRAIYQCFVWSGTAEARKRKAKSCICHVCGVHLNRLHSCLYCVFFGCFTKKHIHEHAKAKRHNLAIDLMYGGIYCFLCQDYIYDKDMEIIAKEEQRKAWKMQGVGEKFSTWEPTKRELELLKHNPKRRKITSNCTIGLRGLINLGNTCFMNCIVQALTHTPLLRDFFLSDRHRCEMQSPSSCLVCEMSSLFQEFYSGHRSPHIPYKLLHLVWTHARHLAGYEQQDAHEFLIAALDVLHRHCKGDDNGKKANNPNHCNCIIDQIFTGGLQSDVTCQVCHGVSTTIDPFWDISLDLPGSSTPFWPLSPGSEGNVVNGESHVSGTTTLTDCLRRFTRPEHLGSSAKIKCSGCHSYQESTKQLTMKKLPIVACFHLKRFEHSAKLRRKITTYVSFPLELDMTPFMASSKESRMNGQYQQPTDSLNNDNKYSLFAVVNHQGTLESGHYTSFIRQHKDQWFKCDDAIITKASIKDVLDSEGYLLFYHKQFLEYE
Summary of the method: as §1

USP24 = USP24 (UniProt Q9UPU5)
Chain of USP24 (Q9UPU5 whole entry): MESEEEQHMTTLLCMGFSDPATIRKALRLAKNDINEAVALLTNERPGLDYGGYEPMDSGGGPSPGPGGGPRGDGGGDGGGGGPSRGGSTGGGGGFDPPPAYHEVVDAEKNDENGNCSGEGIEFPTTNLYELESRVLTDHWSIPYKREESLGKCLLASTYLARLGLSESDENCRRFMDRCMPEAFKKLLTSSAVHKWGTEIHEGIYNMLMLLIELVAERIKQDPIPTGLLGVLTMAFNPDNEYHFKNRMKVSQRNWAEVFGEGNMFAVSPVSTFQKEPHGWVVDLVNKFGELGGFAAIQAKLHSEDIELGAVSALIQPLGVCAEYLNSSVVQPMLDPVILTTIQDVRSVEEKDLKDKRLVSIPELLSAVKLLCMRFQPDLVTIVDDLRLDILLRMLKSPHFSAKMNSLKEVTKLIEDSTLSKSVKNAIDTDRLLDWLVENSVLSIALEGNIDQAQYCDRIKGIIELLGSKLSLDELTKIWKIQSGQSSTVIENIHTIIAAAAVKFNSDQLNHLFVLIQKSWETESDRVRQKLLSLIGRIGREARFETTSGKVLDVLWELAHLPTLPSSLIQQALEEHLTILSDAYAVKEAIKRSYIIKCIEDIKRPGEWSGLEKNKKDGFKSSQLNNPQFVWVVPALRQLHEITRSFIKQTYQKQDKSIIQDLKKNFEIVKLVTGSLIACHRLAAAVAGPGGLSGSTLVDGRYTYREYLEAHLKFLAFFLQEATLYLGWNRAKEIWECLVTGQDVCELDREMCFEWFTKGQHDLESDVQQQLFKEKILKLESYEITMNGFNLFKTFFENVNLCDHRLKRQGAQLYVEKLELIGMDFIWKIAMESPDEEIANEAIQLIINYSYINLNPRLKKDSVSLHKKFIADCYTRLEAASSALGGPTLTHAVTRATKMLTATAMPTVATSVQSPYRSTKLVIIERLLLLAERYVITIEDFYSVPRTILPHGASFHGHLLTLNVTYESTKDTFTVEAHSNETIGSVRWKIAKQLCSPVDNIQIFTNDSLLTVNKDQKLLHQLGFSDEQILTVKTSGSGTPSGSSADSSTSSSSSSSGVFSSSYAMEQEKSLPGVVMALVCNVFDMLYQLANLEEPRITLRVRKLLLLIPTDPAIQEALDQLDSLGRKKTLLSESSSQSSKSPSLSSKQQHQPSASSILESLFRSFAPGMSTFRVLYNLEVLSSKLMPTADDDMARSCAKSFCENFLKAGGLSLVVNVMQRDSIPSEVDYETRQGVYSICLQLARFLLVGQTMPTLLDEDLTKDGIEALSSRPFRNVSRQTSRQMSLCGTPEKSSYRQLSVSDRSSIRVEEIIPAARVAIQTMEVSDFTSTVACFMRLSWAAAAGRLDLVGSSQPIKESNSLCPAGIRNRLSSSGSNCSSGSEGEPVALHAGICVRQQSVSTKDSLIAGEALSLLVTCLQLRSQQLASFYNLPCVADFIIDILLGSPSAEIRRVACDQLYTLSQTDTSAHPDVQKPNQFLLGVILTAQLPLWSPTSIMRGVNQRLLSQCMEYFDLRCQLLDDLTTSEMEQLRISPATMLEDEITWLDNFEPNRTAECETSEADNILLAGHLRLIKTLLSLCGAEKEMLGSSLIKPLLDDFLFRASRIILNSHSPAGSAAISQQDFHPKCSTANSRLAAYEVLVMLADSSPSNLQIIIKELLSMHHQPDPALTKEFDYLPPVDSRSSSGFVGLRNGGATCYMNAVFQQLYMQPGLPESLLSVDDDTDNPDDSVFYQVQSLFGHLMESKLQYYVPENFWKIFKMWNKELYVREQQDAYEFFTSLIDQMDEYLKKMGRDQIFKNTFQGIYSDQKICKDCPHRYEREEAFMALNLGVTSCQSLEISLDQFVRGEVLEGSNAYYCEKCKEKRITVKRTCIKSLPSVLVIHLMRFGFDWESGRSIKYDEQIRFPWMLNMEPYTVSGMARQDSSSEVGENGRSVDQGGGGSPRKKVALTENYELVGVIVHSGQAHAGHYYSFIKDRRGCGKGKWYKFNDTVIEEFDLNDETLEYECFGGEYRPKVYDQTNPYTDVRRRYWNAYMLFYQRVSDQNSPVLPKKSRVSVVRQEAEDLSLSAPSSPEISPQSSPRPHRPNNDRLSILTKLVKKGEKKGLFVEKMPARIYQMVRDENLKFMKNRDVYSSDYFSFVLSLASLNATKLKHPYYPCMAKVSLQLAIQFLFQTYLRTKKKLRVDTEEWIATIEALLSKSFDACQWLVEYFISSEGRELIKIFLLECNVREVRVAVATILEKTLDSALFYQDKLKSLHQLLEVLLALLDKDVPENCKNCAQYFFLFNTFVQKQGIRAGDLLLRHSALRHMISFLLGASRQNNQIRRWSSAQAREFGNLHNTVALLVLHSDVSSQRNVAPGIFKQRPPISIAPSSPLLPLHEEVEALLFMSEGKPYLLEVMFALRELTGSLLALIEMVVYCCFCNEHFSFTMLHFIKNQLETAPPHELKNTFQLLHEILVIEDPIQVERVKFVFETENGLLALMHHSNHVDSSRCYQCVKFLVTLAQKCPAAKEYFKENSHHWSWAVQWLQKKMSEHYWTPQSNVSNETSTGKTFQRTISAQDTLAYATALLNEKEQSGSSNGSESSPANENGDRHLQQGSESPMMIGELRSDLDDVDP
Summary of the method: as §1

USP25 = biological target: T3, USP25 (UniProt Q9UHP3)
T3 sequence (whole entry): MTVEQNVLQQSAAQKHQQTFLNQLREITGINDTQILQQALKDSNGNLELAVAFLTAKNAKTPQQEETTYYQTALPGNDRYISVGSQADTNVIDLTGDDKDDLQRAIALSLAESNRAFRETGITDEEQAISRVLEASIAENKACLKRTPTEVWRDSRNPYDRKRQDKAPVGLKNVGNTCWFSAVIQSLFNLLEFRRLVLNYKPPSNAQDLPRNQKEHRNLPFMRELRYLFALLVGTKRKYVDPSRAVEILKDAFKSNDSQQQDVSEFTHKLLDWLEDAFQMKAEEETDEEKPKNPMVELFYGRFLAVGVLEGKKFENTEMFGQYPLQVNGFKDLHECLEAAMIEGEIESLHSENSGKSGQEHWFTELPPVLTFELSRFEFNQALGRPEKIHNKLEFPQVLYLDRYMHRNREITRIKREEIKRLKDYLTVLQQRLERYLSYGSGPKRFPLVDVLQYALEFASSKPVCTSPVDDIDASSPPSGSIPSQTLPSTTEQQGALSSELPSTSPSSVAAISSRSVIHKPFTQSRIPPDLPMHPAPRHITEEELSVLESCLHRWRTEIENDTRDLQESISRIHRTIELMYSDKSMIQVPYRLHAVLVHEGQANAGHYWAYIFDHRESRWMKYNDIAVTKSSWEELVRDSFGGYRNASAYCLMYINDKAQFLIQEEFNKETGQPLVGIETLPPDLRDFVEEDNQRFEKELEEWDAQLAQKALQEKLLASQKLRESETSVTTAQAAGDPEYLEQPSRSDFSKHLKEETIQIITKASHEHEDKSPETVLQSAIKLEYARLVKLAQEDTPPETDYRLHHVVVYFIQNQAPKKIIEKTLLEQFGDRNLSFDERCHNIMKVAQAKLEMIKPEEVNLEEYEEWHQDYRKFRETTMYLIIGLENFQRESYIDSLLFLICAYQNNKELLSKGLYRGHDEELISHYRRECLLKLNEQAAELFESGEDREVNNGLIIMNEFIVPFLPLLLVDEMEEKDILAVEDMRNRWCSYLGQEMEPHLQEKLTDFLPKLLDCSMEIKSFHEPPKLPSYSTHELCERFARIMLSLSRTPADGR
Summary of the method: as §1

USP28 = biological target: T4, USP28 (UniProt Q96RU2)
T4 sequence (whole entry): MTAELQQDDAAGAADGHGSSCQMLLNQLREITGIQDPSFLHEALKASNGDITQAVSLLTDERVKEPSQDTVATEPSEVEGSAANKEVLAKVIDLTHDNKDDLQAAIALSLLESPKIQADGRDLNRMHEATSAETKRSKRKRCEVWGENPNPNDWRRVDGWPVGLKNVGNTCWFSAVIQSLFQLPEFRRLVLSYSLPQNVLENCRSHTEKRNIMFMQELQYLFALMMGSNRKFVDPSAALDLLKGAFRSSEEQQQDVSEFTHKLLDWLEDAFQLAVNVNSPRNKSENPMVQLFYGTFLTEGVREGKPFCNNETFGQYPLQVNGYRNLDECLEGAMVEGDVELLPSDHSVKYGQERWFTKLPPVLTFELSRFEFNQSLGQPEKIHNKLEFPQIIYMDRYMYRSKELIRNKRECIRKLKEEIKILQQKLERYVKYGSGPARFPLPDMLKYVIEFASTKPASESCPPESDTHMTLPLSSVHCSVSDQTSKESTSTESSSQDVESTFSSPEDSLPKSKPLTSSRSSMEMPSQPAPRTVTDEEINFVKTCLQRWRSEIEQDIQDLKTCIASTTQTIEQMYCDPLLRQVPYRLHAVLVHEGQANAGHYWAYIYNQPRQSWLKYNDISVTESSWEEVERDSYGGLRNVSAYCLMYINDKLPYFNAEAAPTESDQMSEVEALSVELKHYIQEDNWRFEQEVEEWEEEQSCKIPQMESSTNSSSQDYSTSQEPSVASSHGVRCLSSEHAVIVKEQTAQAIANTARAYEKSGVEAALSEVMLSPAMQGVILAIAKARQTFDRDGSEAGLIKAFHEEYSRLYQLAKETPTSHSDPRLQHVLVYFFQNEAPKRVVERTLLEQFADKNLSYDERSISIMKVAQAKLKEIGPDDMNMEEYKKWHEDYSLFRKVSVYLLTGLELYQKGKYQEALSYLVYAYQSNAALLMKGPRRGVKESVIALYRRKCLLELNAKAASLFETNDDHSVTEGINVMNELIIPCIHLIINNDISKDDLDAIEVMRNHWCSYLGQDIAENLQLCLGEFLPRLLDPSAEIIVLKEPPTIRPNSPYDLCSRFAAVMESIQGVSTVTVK
Summary of the method: as §1

Measured: log2 ratio of Biotin-Ahx-Ub-VS probe labelling

Cl.Cn1cnc2cc(CNC(=O)CCl)ccc21
inactive: USP19 -0.154 | USP22 0.00285 | USP24 -0.0163 | USP25 -0.177 | USP28 -0.154
